Only some compounds are listed: those with a hit (about 13% of all), similar ones and a draw of the others.
HCV inh: HCV inhibition. AID 651820. hit rate 3.4% among 340,000. Potency, µM (highest dose often 41.8 µM), inactives show top-dose activity change, negative = inhibition, hits mostly inhibitors. Huh7.5.1 HCVcc-Cre infection, luciferase reporter, 44 h; further: potency means the concentration at half of the fitted maximal effect
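Luciferase read-out (15 sec integration) after a 15 min room-temperature substrate step quantifies HCVcc-Cre infection. Cells, 1,000 per well, had compound added 4 h post-plating, then virus at ~0.5 moi, and were cultured 44 h.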
Pf growth 48h: inhibits P. falciparum growth in the first generation, 48 h. P. falciparum luciferase growth in erythrocytes, 48 h. Potency, µM (top dose mostly 28.7 µM), without a hit: at the top dose activity change, negative = inhibition, hits mostly inhibitors. hit rate 5.9% among 310,000; further: potency means the concentration at half of the fitted maximal effect
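Growth was read as firefly luciferase luminescence after a 48 h, 37 C, 5% CO2 exposure of compounds to reporter-bearing P. falciparum cultures (0.1% parasitemia, 2% hematocrit final) in Albumax-supplemented RPMI 1640.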
Pf growth 96h: P. falciparum growth inhibition at 96 hour, primary screen for plastid delayed-death inhibitors. P. falciparum luciferase reporter growth, 96 h. Potency, µM (doses to about 28.7 µM), without a hit: at the highest dose activity change, negative = inhibition, most hits filed as inhibitors. hit rate 6.9% among 320,000. AID 504834; further: potency means the concentration at half of the fitted maximal effect
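96 h incubation, 37 C, 5% CO2, of luciferase-reporter P. falciparum-infected RBCs (2% hematocrit, 0.05% parasitemia final) with test compounds; endpoint luminescence.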
HCMV inh: inhibitors of human cytomegalovirus | HFF cells, HCMV-luciferase reporter, 72 h; hits give low values | activity change, negative = inhibition, % at 57.5 µM | hit rate 4.5% among 410,000 | AID 1259415; in the data active means activity change below about -60%; inconclusive means no clear call, values can overlap the other calls; inactive means above about -39%
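Two compound doses tested in HFFs infected with HCMV-luciferase, MOI 1 PFU/cell, 72 h at 37C. Lysate luminescence read with OneGlo; data normalized against buffer-only and 10uM Salinomycin inhibitor controls.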
Numbers without * were called inactive; ? = inconclusive; . = not tested or not shown; + = active, no number. Unless noted, the call rests on the fitted dose curve; in most records, active means well fitted inhibition curve with a large enough effect; inconclusive means small, poorly fitted or top-dose-only effect, or another doubt; inactive means no such curve, though single readings can be large or run the other way. On the % scale 0 is the no-effect control and ±100 the full control effect.

SMILES	HCV inh	Pf growth 48h	Pf growth 96h	HCMV inh
Cc1ccc(S(=O)(=O)N(C)c2ccc(OCC(=O)NCC3(N(C)C)CCCCC3)cc2)cc1	?	9.3µM*	9.3µM*	?
O=C(CN1C(=O)COc2ccccc21)NCCCN1CCCC1	-10%	10%	?	+
Cc1ccc2nc(-c3cc(NC(=O)/C=C/c4ccccc4)ccc3Cl)oc2c1	.	.	.	13
Cc1ncc(CN2CCC(N3CCC(C(=O)N4CCCC4)CC3)CC2)s1	-10%	3%	24%	.
CCOc1ccc(OCCC(=O)N(CCC(C)C)c2c(N)n(Cc3ccccc3)c(=O)[nH]c2=O)cc1	-4%	10µM*	14%	-29
Cc1ccc(C)c(N(C(=O)Cn2nnc(-c3cccs3)n2)C(C(=O)NC2CCCC2)c2ccncc2)c1 (configuration not stated)	-19%	4.7µM*	?	10
CCOC(=O)c1ccc(N2C(=O)c3n[nH]c(-c4cccs4)c3C2c2ccc(C)cc2)cc1 (configuration not stated)	.	.	.	3
O=C(NC12CC3CC(CC(C3)C1)C2)c1ccccc1O	3%	7.4µM*	.	-34
Cn1nc(C(=O)Nc2cccc(S(=O)(=O)N3CCCCC3)c2)c2ccccc2c1=O	?	?	9.3µM*	110
CC1CN(c2cc(-c3ccccc3)c3ccccc3n2)CC(C)O1 (configuration not stated)	-26%	.	2.6µM*	-20
Cc1ccccc1Nc1c(-c2ccc(O)cc2)nc2c(C)cccn12	.	.	.	-16
CCOC(=O)c1c(C)nc2sc3c(=O)n(-c4ccc(C(C)=O)cc4)nnc3c2c1-c1ccc(Cl)cc1	?	0%	6%	60
O=C(NCc1ccccc1Cl)c1cccc(NC(=O)c2ccccc2)c1	?	-5%	?	?
O=c1c2oc3ccccc3c2n(Cc2ccccc2Cl)c(=O)n1Cc1ccco1	.	.	.	-2
Cc1cc2c(OCC(O)CNCc3ccco3)cccc2[nH]1 (configuration not stated)	2%	2.9µM*	3.3µM*	-19
Cc1ccccc1/C=C\c1nc2ccccc2c(=O)[nH]1	10µM*	?	0%	47
COc1cc(NC(=S)Nc2cccc(Cl)c2Cl)c(OC)cc1Cl	-15%	?	2.9µM*	?
Fc1ccccc1CNc1nc(-c2cccnc2)nc2ccccc12	35µM*	12µM*	5.2µM*	12
O=S(=O)(c1ccc2c(c1)OCCO2)N1CCC(c2nc3ccc(Cl)cc3[nH]2)CC1	?	12µM*	?	-96*
CN(CCCC(=O)Nc1ccc(OC(F)F)cc1)S(=O)(=O)c1ccc(F)cc1	11µM*	?	?	-31
O=C(NC(=S)Nc1nc(-c2ccc(Br)cc2)cs1)c1ccco1	2%	29%	4%	?
O=C(CSc1ccccc1)NCc1ccc2c(c1)CCN2C(=O)c1ccc(Cl)cc1	.	.	.	-16
COc1ccc(Cn2c(=O)[nH]c3cc(C(=O)N4CCN(c5cc(C)ccc5C)CC4)ccc3c2=O)cc1	.	.	.	-12
Cc1ccc(O)c(NC(=O)C2=CC(c3ccco3)=NS(=O)(=O)N2C)c1	5%	15%	0%	7
COc1ccc(-c2csc3ncnc(N4CCN(S(=O)(=O)c5ccc(C)c(C)c5)CC4)c23)cc1	11µM*	?	?	-1
SMILES	HCV inh	Pf growth 48h	Pf growth 96h	HCMV inh
CCCn1c(SCC(=O)N2c3ccccc3CC2C)nnc1-c1ccco1 (configuration not stated)	-13%	12µM*	?	-7
CSc1cccc(NC(=O)c2cnn(-c3ccc(F)cc3)c2-n2cccc2)c1	.	.	.	-26
CCN(CC)CCN(Cc1cc2ccc(C)cc2[nH]c1=O)C(=O)NC1CCCCC1	-10%	?	7%	-17
CCOC(=O)C(NC(=O)NCc1ccc(F)cc1)(OCC)C(F)(F)F (configuration not stated)	12%	4%	-15%	-10
Cc1nc2nc(NC(=O)C(C)(C)C)[nH]n2c(=O)c1Cc1ccccc1	.	.	.	15
CCc1nc(Oc2cccc(F)c2)c2oc3ccccc3c2n1	.	.	.	9
COc1cccc(C2C3=C(N=c4s/c(=C\c5ccccc5O)c(=O)n42)c2ccccc2CC3)c1OC (configuration not stated)	.	1.9µM*	2.9µM*	.
O=C(CN(CCN1CCOCC1)C(=O)Cn1nnc(-c2ccc(F)cc2)n1)NC1CCCCC1	-4%	.	6.6µM*	12
OCCNc1ncnc2c1ncn2[C@H]1CN(C2CCCC2)C[C@@H](CO)O1	.	.	.	-9
N#C/C(=C\c1cc([N+](=O)[O-])c(N2CCOCC2)cc1N1CCOCC1)c1nc2ccccc2[nH]1	?	?	12µM*	-29
Cc1ccc(C)c(Nc2ncccc2C(=O)NCc2cccs2)c1	-28%	13%	9.3µM*	80
NC(=O)c1cc([N+](=O)[O-])ccc1NCc1ccc(N)cc1	-5%	?	?	-6
CC(c1ccccc1)n1c(N2CCNCC2)nc2c1c(=O)[nH]c(=O)n2C (configuration not stated)	4%	8.3µM*	12%	17
COCCNC(=O)c1cc2c(c(-c3cccc(-c4cc5ccccc5o4)c3)n1)[C@@H](CCO)N(S(=O)C(C)(C)C)C2 (some centres not stated)	.	.	.	23
Cc1cc(Br)c(OCc2ccc(C(=O)N/N=C/c3ccc[nH]3)cc2)c(Br)c1	-4%	2.6µM*	10µM*	+
COc1ccc(C2NC(=O)NC(C)=C2C(=O)OC2CCC(C)CC2)cc1 (configuration not stated)	?	4%	?	?
Clc1ccc(CSc2nnc(-c3ccncc3)o2)cc1	?	18%	-3%	-70*
CCOc1ccc(NC2SC(=O)N(Cc3ccccc3)C2=O)cc1 (configuration not stated)	.	.	.	120
COC(=O)c1ccc(CNC(=O)CNc2cc(C(F)(F)F)ccc2N2CCOCC2)cc1	-6%	.	8.3µM*	41
CCn1cc(C(=O)NCc2ccco2)c(=O)c2cc(F)c(N3CCN(C(=O)c4ccco4)CC3)cc21	?	7.4µM*	24%	5
Cc1ccc(CNC(=O)c2c[nH]n3c(=O)c(Cc4ccc(Cl)cc4)c(C)nc23)cc1	.	.	.	-34
COC(=O)CCC(=O)Nc1sc(Cc2ccccc2)c(C)c1C(N)=O	6%	16%	33%	1
Cc1ccc2cc3c(nc2c1)N(c1ccccc1)CC3	?	?	-3%	?
c1ccc(CCc2ccccc2-c2nc(-c3cccnc3)no2)cc1	7.1µM*	13µM*	?	-22
CCOc1ccc(NC(=O)CSC2=Nc3ccccc3C3=NC(CC(=O)NCc4cccs4)C(=O)N23)cc1 (configuration not stated)	.	.	.	-25
Cc1cc(C)n(-c2nc3ccccc3c(=O)n2OCC(=O)Nc2c(C)cccc2C)n1	-9%	?	13µM*	6
Cc1ccc(N2CCN(C(=O)C3CCC(=O)N(Cc4ccc(Cl)cc4)C3)CC2)c(C)c1 (configuration not stated)	11µM*	?	-12%	?
CCc1nn(C(C)C(=O)Nc2cccc(C)c2C)c(=O)c2cc3occc3n12 (configuration not stated)	11µM*	9.3µM*	-11%	-35
Cc1c(C(=O)NCc2ccc(Cl)cc2)oc2ccc3c(c12)C(=O)CC(C)(C)O3	.	.	.	-18
